± gives the standard deviation of the averaged measurements.
Legend:
DLD1 [1] = assay: cell viability (CellTiter-Glo) relative to plate median (fraction of plate median); higher = more viable cells; details: 5 µM; treatment time 24 h; reporter: 7TFP
Summary of the method: (§1)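 Two independent replicates were averaged for each reported value. Library compounds were applied at a final 5 µM for 24 h to colorectal cancer cell lines stably expressing lentiviral TCF/Wnt firefly luciferase reporters. Firefly luciferase or CellTiterGlo luminescence from each well was normalised to the plate median.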

HCT116 = assay: as above; details: 5 µM; treatment time 24 h; reporter: TCF4/Wnt
Summary of the method: as §1

SW480 [2] = assay: as above; details: 5 µM; treatment time 24 h; reporter: 7TFP
Summary of the method: as §1

DLD1 [3] = assay: TCF/Wnt firefly luciferase reporter signal relative to plate median (fraction of plate median); higher = higher Wnt reporter signal; details: 5 µM; treatment time 24 h; reporter: 7TFP
Summary of the method: as §1

SW480 [4] = assay: as above; details: 5 µM; treatment time 24 h; reporter: 7TFP
Summary of the method: as §1

Row | SMILES | cell viability (DLD1 [1]) | cell viability (HCT116) | cell viability (SW480 [2]) | TCF/Wnt firefly luciferase reporter signal (DLD1 [3]) | TCF/Wnt firefly luciferase reporter signal (SW480 [4])
1 | CC(C)(C)NC[C@H](O)COc1cccc2c1CCCC2=O | 0.99 ± 0.043 | 1.03 ± 0.075 | 0.9555 ± 0.0035 | 0.886 ± 0.0085 | 0.981 ± 0.084
2 | CCOC(=O)[C@H](CCc1ccccc1)N[C@@H](C)C(=O)N1[C@H](C(=O)O)C[C@@H]2CCC[C@@H]21 | 1.11 ± 0.17 | 1.08 ± 0.014 | 1.1 ± 0.042 | 1.06 ± 0.035 | 1.06 ± 0.1
3 | O=c1oc2ccccc2cc1O | 0.992 ± 0.04 | 0.955 ± 0.013 | 1.03 ± 0.021 | 0.765 ± 0.016 | 0.911 ± 0.14
4 | COc1ccc(CN(CCN(C)C)c2ccccn2)cc1 | 1.07 ± 0.057 | 1.01 ± 0.14 | 1.08 ± 0.021 | 0.96 ± 0.071 | 1.13 ± 0.014
5 | C=C[C@H]1CN2CC[C@H]1C[C@H]2[C@H](O)c1ccnc2ccc(OC)cc12 | 1.11 ± 0.035 | 1.06 ± 0.021 | 1.07 ± 0.092 | 1.205 ± 0.0071 | 0.983 ± 0.11
6 | CC[C@@H](C)c1cc(=O)c2c(CO)cc3c(c2o1)C(=O)c1c(O)cccc1C3=O [Espicufolin] | 1.09 ± 0.092 | 1.13 ± 0.057 | 1.055 ± 0.0071 | 1.29 ± 0.15 | 1.06 ± 0.057
7 | CC(C)Cn1c(=O)n(C)c(=O)c2nc[nH]c21 | 0.956 ± 0.048 | 1.04 ± 0.05 | 0.9585 ± 0.0092 | 0.972 ± 0.054 | 0.987 ± 0.018
8 | NCCOB(c1ccccc1)c1ccccc1 | 0.968 ± 0.037 | 0.933 ± 0.042 | 0.96 ± 0.0071 | 1.135 ± 0.0071 | 1.04
9 | CC(C(=O)O)[C@H]1CCC2C3CC=C4C[C@@H](O)CC[C@]4(C)C3CC[C@@]21C (stereo partly drawn) [3beta-HYDROXY-23,24-BISNORCHOL-5-ENIC ACID] | 1.09 ± 0.057 | 1.05 ± 0.071 | 0.999 ± 0.016 | 1.01 ± 0.021 | 1.09 ± 0.028
10 | O=NN(CCCl)C(=O)NCCCl | 1.05 ± 0.014 | 1.06 ± 0.05 | 1.04 | 1.19 ± 0.021 | 1.045 ± 0.0071

— the supplement of paper PMC6522484
